# Source: PubChem BioAssay
# System: wheat germ agglutinin (Triticum aestivum), Alexa647-labelled
# Test: wheat germ agglutinin binders on compound microarrays, profiling panel, artefact control for SMM control-protein annotation, biochemical, small-molecule microarray, 635/667 nm fluorescence (AID 1140);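 further: score merges 667 nm feature emission with signal to noise over triplicate slides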
# Conditions: WGA-A647 binding, 635 nm fluorescence, higher = more signal
row,SMILES,composite z-score
1,COc1ccc(CCN2C(=O)[C@@]3(c4ccc([N+](=O)[O-])cc4)CC(=O)N(CC45CC6CC(CC(C6)C4)C5)[C@@H]3c3ccc(CO)cc32)cc1,-0.0366
2,C=CCN1C(=O)[C@@]2(Cc3ccccc3)N=C(c3ccc(OCCCO)cc3)O[C@H]2c2ccccc21,0.648
3,CN1CCC(CCCO)=CC1C1CC1 (stereo unspecified),-0.59
4,CC(C)N1CC=CC23O[C@@H]4/C=C\CCCOC(=O)C4[C@H]2C(=O)N(CCCCCO)[C@@H]3C1=O (stereo partly specified),-1.78
5,COCCOC(=O)N1C(=O)[C@@]2(c3cc(C#CCC(C(=O)OC)C(=O)OC)ccc31)[C@H](C(=O)N1CCN(c3ncccn3)CC1)[C@H]1C(=O)O[C@H](c3ccccc3)[C@H](c3ccccc3)N1[C@@H]2c1ccc(O)cc1,1.07
6,CCC(=O)[C@]12O[C@@]3([C@@H]4C(=O)OCC[C@@H]41)N(Cc1ccccc1)C(C)=C(C(=O)OC)[C@@H](c1ccccc1)N3C2=O,-0.803
7,COC(=O)[C@@]1(Cc2ccc(OC)cc2)[C@H]2c3cc(C(=O)N(C)C)n(Cc4ccc(C)c(F)c4F)c3C[C@H]2CN1C(=O)c1ccccc1,0.546
8,COc1cc(CO)cc(I)c1O[C@H]1C=C(C(=O)NCCO)C[C@@H](NCCc2c[nH]c3ccccc23)[C@@H]1O,1.21
9,Cc1ccc(N2C(=O)c3ccccc3[C@](C)(C(=O)O)[C@@H]2c2ccc(CO)cc2)nc1,-0.576
10,COC(=O)[C@@]1(Cc2ccccc2)[C@H]2c3cc(C(=O)N4CCCC4)n(CCN4CNCC4=O)c3C[C@H]2CN1C(=O)c1ccccc1,0.342
11,CO[C@@H]1COC(=O)[C@H](C)NC(=O)CC=C[C@@H](C)[C@H](OC)COC(=O)[C@H](C)NC(=O)CC=C[C@H]1C,0.222
